Assay results taken from PubChem BioAssay.

Experiment: binders of probe aHhip on microarray, primary screen, stem cell growth factor project, biochemical, small-molecule microarray, fluorescence 635/667 (AID 1087);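 also: score merges spot fluorescence at 667nm with spot signal to noise ratio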
Conditions: higher = more signal

SMILES | composite z-score
CC(C)CON=C1[C@H]2CCn3c(=O)n(-c4ccccc4)c(=O)n3[C@H]2[C@H](O)[C@@H]2O[C@H]12 | -0.069
O=C1C[C@@H](O)[C@@H](O)[C@@H]2[C@@H]3C(=O)N(c4cccc(Oc5ccccc5)c4)C(=O)[C@@H]3CC[C@@H]12 | 0.0659
CO[C@H]([C@@H](C)[C@H](OC)c1ccccc1)[C@H](C)[C@@H](OC)[C@H](C)C(C)=O | 2.49
Cc1ccc(S[C@]2(C(=O)NCC(F)(F)F)CC(=O)N(Cc3ccccc3Cl)[C@@H]2c2ccc(CO)cc2I)cc1 | -0.284
O=C1O[C@@H](c2ccccc2)[C@@H](c2ccccc2)N2[C@@H](c3ccc(O)cc3)[C@]3(C(=O)Nc4ccccc43)[C@@H](C(=O)O)[C@H]12 | -0.0212
COCCNC(=O)OCC1CCCC2(CC(OC(=O)NCCc3ccc(F)cc3)CC(CCC(=O)N[C@@H](C)C(=O)OC)O2)O1 (stereo partly specified) | -0.196
CCCNC(=O)[C@@H]1c2ccccc2C(=O)N(c2ccc(C)cn2)[C@H]1c1ccc(CO)cc1 | -0.258
CCOC(=O)[C@H](CC(C)C)NC(=O)CCC1CC(OC(=O)NCCc2ccc(F)cc2)CC2(CCCC(COC(=O)NCc3ccccc3)O2)O1 (stereo partly specified) | 0.0695
CCOC(=O)CCN1C(=O)[C@H]2[C@H]3[C@H](O)[C@H](O)CC(=O)[C@H]3CC[C@H]2C1=O | -0.132
C=CCC(OC(C)=O)[C@@H]1[C@@H](N(Cc2cc3ccccc3o2)C(=O)Cc2ccc(F)cc2)c2cc(OCCCO)ccc2N1C(=O)Cc1ccc(OC)cc1 (stereo partly specified) | 0.0373
CCOC(=O)NN=C1C[C@@H](O)[C@@H](O)[C@@H]2[C@@H]3C(=O)N(C[C@@H]4CCCO4)C(=O)[C@@H]3CC[C@@H]12 | -0.0994
COc1ccc(-c2nc3c(c4c2C[C@H](C)OC4)CN(CCC(C)C)CC3)cc1 | -0.189
CO[C@@H]1COC(=O)[C@@H]2CCCN2C(=O)[C@@H](C)COC(=O)[C@H](COCc2ccccc2)NC(=O)CC=C[C@H]1C | -0.0645
CCN1C(=O)[C@H]2[C@H]3[C@H](O)[C@H](O)CC(=NOC(C)CN4CCCCc5nc(C)c(C)cc54)[C@@H]3CC[C@H]2C1=O (stereo partly specified) | 0.119
CCc1cc2c(nc1CC)CCN(CCC(C)=NO[C@@H](C)c1cc(-c3c(C)cc(C)cc3C)no1)C2 | 0.0187
CO[C@H]1O[C@H](CO)[C@@H](OC(=O)Nc2ccc3c(c2)OCO3)[C@H](OC(=O)Nc2ccccc2-c2ccccc2)[C@@H]1OC(=O)Nc1ccccc1-c1ccccc1 | 0.151
COC(=O)[C@@]1(Cc2ccc(F)cc2)[C@H]2c3cc(C(=O)N(C)C)n(Cc4ccc(OC)c(OC)c4)c3C[C@H]2CN1C(=O)c1ccccc1 | 0.402
CC(C)NC(=O)[C@@]1(C)c2ccccc2C(=O)N(Cc2cc(F)cc(C(F)(F)F)c2)[C@H]1c1ccc(CO)cc1 | -0.134

SMILES | composite z-score
O=C1NC(=O)C2C1C=CC(C(O)Cc1ccccc1)N2Nc1ccccn1 (stereo unspecified) | -0.0618
CC[C@@H](c1ccccc1)n1c(=O)n2n(c1=O)[C@H]1[C@H](O)[C@@H]3O[C@@H]3C(=NOCC(C)C)[C@H]1CC2 | -0.0994
COc1cccc([C@H]2Oc3ccc(OC)cc3C(=NO[C@H](C)c3cn([C@@H]4COC[C@H]4O)nn3)[C@@H]2O)c1 | -0.305
COCCOC(=O)N1C(=O)[C@@]2(c3cc(C#CCNC(N)=O)ccc31)[C@H](c1ccc(O)cc1)N1[C@H](c3ccccc3)[C@H](c3ccccc3)OC(=O)[C@H]1[C@@H]2C(=O)N1CCCCCCC1 | -0.0491
C[C@@H](c1ccccc1)N1C(=O)[C@H]2[C@H]3[C@H](O)C=CC(=O)[C@@H]3CC[C@H]2C1=O | -0.0738
CCCC[C@H]1OB(O)C[C@H]2C1=C(C)C[C@H]1C(=O)N(C)C(=O)[C@H]12 | -0.156
CCCCc1nc2c(c3c1C[C@H](C)OC3)CN(CCC(C)C)CC2 | -0.199
C/C=C\[C@@H](NCc1ccccc1Br)[C@@H](O)Cc1ccccc1 | -0.236
CC(=O)C[C@H](O)[C@@H](NC(=O)OC(C)(C)C)C(C)C | -0.0668
CC(C)=CCCC(C)=CCON=C1C[C@@H](O)[C@@H](O)[C@@H]2[C@@H]3C(=O)N(C[C@@H]4CCCO4)C(=O)[C@@H]3CC[C@@H]12 | 0.0749
CCOC(=O)NN=C1C[C@@H](O)[C@@H](O)[C@@H]2[C@@H]3C(=O)N(C(C)(C)C)C(=O)[C@@H]3CC[C@@H]12 | -0.0994
COCCCNC(=O)[C@]1(Cc2ccccc2)N=C(c2ccc(OCCCO)cc2)O[C@@H]1c1ccccc1 | -0.0645
CC(C)=NOCc1ccc(-c2cc(-c3ccccc3)no2)cc1 | -0.0296
COCCCNC(=O)[C@@]1(Sc2ccc(C)cc2)CC(=O)N(Cc2ccccc2)[C@@H]1c1ccc(CO)cc1I | 0.0327
COc1ccc(-c2ccc3c(n2)CCCN3CC(O)CN2CCCc3nc(C)c(C)cc32)cc1 (stereo unspecified) | 0.38
CC(=O)OC[C@H]1O[C@H](CC=NOC[C@@H](C)[C@H](OCc2ccccc2)C(C)C)C=C[C@@H]1OC(C)=O | -0.0645
CC(CCC(=O)OC[C@H]1O[C@H](C#Cc2ccccc2)C=C[C@@H]1Oc1ccc(C)cc1)=NO[C@@H](C)c1cn([C@H](CO)Cc2ccccc2)nn1 | -0.327
COc1ccc([Si](C)(C)[C@H]2[C@H](CCO)O[C@@]3(C(=O)N(Cc4cccc(NC(=O)[C@H](C)O)c4)c4ccccc43)[C@@H]2C)cc1 | 0.212
